In PubChem BioAssay AID1159580 (chemical genetic matrix, 2015):
In all, about 5,500 compounds went through this assay and about 2,000 (36%) were called active. Another 18% or so got no clear call; they are omitted. No stated cut-off is given here; in the data, active means normalized growth mostly below about 0.91 (no sharp cut-off); inconclusive means no clear call, values can overlap the other calls; inactive means mostly above about 0.92. Some of the results follow.

Test: chemical genetic growth profiling, strain panel (AID 1159580);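 further: tested at 20 µM; growth read once vehicle control cultures reached saturation at 30 °C; 1 = growth at the plate median or of vehicle wells; lower values mean less growth of the strain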
Details: S. cerevisiae deletion strains, growth OD

Measured: normalized growth

COP(=S)(OC)Oc1ccc(Sc2ccc(OP(=S)(OC)OC)cc2)cc1
inactive: locus YAL021C, strain ccr4, active compounds read low 1 | locus YAL026C, strain drs2, active compounds read low 1 | locus YAL030W, strain snc1, active compounds read low 0.999 | locus YBL061C, strain skt5, active compounds read low 1.01 | locus YBR009C, strain hhf1, active compounds read low 1.01 | locus YBR023C, strain chs3, active compounds read low 1.01 | locus YBR171W, strain sec66, active compounds read low 0.992 | locus YBR231C, strain swc5, active compounds read low 1 | locus YBR279W, strain paf1, active compounds read low 1.01 | locus YCL011C, strain gbp2, active compounds read low 1 | locus YCL016C, strain dcc1, active compounds read low 1.01 | locus YCL061C, strain MRC1, active compounds read low 1.01 | locus YCL069W, strain vba3, active compounds read low 1.01 | locus YCR088W, strain abp1, active compounds read low 0.994 | locus YDL005C, strain med2, active compounds read low 0.998 | locus YDL040C, strain nat1, active compounds read low 1 | locus YDR001C, strain nth1, active compounds read low 1.01 | locus YDR069C, strain doa4, active compounds read low 1.02 | locus YDR137W, strain rgp1, active compounds read low 1.02 | locus YDR159W, strain sac3, active compounds read low 0.994 | locus YDR195W, strain ref2 0.976 | locus YDR297W, strain sur2, active compounds read low 1 | locus YDR334W, strain swr1, active compounds read low 1.01 | locus YDR335W, strain msn5, active compounds read low 1.01 | locus YDR392W, strain spt3, active compounds read low 0.993 | locus YEL003W, strain gim4, active compounds read low 1.01 | locus YEL037C, strain rad23, active compounds read low 1 | locus YEL061C, strain CIN8 (second series), active compounds read low 1 | locus YER015W, strain faa2, active compounds read low 1 | locus YER016W, strain bim1, active compounds read low 1 | locus YER111C, strain swi4, active compounds read low 1 | locus YER155C, strain BEM2 (second series), active compounds read low 1 | locus YFR010W, strain ubp6, active compounds read low 1.01 | locus YGL167C, strain pmr1, active compounds read low 0.998 | locus YGL173C, strain kem1, active compounds read low 1 | locus YGL227W, strain vid30, active compounds read low 1 | locus YGL240W, strain doc1, active compounds read low 0.999 | locus YGL253W, strain hxk2, active compounds read low 1 | locus YHR013C, strain ard1, active compounds read low 0.986 | locus YHR027C, strain rpn1, active compounds read low 1.01 | locus YHR030C, strain SLT2, active compounds read low 0.973 | locus YHR079C, strain IRE1, active compounds read low 1.01 | locus YHR142W, strain chs7, active compounds read low 1.01 | locus YJL092W, strain hpr5, active compounds read low 1 | locus YJL095W, strain BCK1 (second series), active compounds read low 1 | locus YJL095W, strain BCK1, active compounds read low 0.999 | locus YJL115W, strain asf1, active compounds read low 1 | locus YJL129C, strain trk1, active compounds read low 1.02 | locus YJL154C, strain vps35, active compounds read low 1.01 | locus YJL164C, strain tpk1, active compounds read low 1.02 | locus YJL166W, strain qcr8, active compounds read low 1.01 | locus YJL187C, strain SWE1, active compounds read low 1.01 | locus YJR066W, strain TOR1, active compounds read low 0.946 | locus YKL160W, strain elf1, active compounds read low 1 | locus YKR026C, strain gcn3, active compounds read low 1 | locus YKR091W, strain srl3, active compounds read low 0.997 | locus YLL001W, strain dnm1, active compounds read low 1 | locus YLL026W, active compounds read low 0.995 | locus YLL041C, strain sdh2, active compounds read low 1 | locus YLR027C, strain aat2, active compounds read low 1 | locus YLR113W, strain HOG1, active compounds read low 0.977 | locus YLR221C, strain rsa3, active compounds read low 1 | locus YLR258W, strain gsy2, active compounds read low 1 | locus YLR262C, strain YPT6 (second series), active compounds read low 1.04 | locus YLR320W, strain mms22, active compounds read low 0.993 | locus YLR342W, strain FKS1, active compounds read low 1.01 | locus YLR357W, strain rsc2, active compounds read low 1.01 | locus YLR370C, strain arc18, active compounds read low 1.01 | locus YLR384C, strain iki3, active compounds read low 1 | locus YML120C, strain ndi1, active compounds read low 1.01 | locus YMR058W, strain fet3, active compounds read low 1.04 | locus YMR125W, strain sto1, active compounds read low 1 | locus YMR129W, active compounds read low 1.01 | locus YMR205C, strain PFK2, active compounds read low 0.992 | locus YMR231W, strain pep5, active compounds read low 1 | locus YNL071W, strain lat1, active compounds read low 1.01 | locus YNL183C, strain NPR1, active compounds read low 0.945 | locus YNL209W, strain ssb2, active compounds read low 1.01 | locus YNL248C, strain rpa49, active compounds read low 1 | locus YNL322C, strain KRE1 (second series), active compounds read low 1 | locus YNR049C, strain mso1, active compounds read low 1.01 | locus YOR001W, strain rrp6, active compounds read low 1 | locus YOR070C, strain gyp1, active compounds read low 1.01 | locus YOR080W, strain dia2, active compounds read low 1 | locus YOR083W, strain WHI5, active compounds read low 1.01 | locus YOR106W, strain vam3, active compounds read low 0.999 | locus YOR231W, strain MKK1, active compounds read low 0.984 | locus YOR265W, strain rbl2, active compounds read low 1.02 | locus YOR270C, strain vph1, active compounds read low 1.03 | locus YOR290C, strain snf2, active compounds read low 1 | locus YPL051W, strain arl3, active compounds read low 1.01 | locus YPL078C, strain atp4, active compounds read low 1.01 | locus YPL106C, strain sse1, active compounds read low 1.03 | locus YPL240C, strain hsp82, active compounds read low 1 | locus YPL256C, strain CLN2, active compounds read low 1.03
